Source: article PMC5540273 (PLoS ONE, 2017)

Assays:
Conditions in all cases: concentration: 1 μM, replicates: in singlicate; n = 1
JNK3 = test system: T1, JNK3
T1 construct: gene MAPK10

KIT-autoinhibited = test system: KIT-autoinhibited
KIT = test system: KIT
LATS1 = test system: LATS1
LATS2 = test system: LATS2
LCK = test system: LCK
LIMK1 = test system: LIMK1
LIMK2 = test system: LIMK2
LKB1 = test system: T2, LKB1
T2 construct: gene STK11

LOK = test system: T3, LOK
T3 construct: gene STK10

LRRK2 = test system: LRRK2
LTK = test system: LTK
LYN = test system: LYN
LZK = test system: T4, LZK
T4 construct: gene MAP3K13

MAK = test system: MAK
MAP3K15 = test system: MAP3K15
MAP3K1 = test system: MAP3K1
MAP3K2 = test system: MAP3K2
MAP3K3 = test system: MAP3K3
MAP3K4 = test system: MAP3K4
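Note: KINOMEscan kinase panel screen.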

CS(=O)(=O)CCNCc1nc(-c2ccc3ncnc(Nc4ccc(OCc5ccccc5)c(Cl)c4)c3c2)cs1.Cl [GW582764]
%Inh (JNK3): 0% | %Inh (KIT-autoinhibited): 0% | %Inh (KIT): 1% | %Inh (LATS1): 0% | %Inh (LATS2): 0% | %Inh (LCK): 17% | %Inh (LIMK1): 0% | %Inh (LIMK2): 0% | %Inh (LKB1): 0% | %Inh (LOK): 0% | %Inh (LRRK2): 12% | %Inh (LTK): 0% | %Inh (LYN): 0% | %Inh (LZK): 36% | %Inh (MAK): 26% | %Inh (MAP3K15): 0% | %Inh (MAP3K1): 6% | %Inh (MAP3K2): 3% | %Inh (MAP3K3): 0% | %Inh (MAP3K4): 20%

COc1ccc(CSc2nnc(-c3ccc4nccn4c3)o2)cc1C(F)(F)F
%Inh (JNK3): 0% | %Inh (KIT-autoinhibited): 10% | %Inh (KIT): 0% | %Inh (LATS1): 24% | %Inh (LATS2): 23% | %Inh (LCK): 4% | %Inh (LIMK1): 0% | %Inh (LIMK2): 0% | %Inh (LKB1): 6% | %Inh (LOK): 3% | %Inh (LRRK2): 0% | %Inh (LTK): 0% | %Inh (LYN): 7% | %Inh (LZK): 18% | %Inh (MAK): 0% | %Inh (MAP3K15): 13% | %Inh (MAP3K1): 15% | %Inh (MAP3K2): 30% | %Inh (MAP3K3): 9% | %Inh (MAP3K4): 12%

COc1cccc(C2=C(Nc3cc(Cl)c(O)c(Cl)c3)C(=O)NC2=O)c1 [SB-390767]
%Inh (JNK3): 15% | %Inh (KIT-autoinhibited): 0% | %Inh (KIT): 0% | %Inh (LATS1): 1% | %Inh (LATS2): 0% | %Inh (LCK): 0% | %Inh (LIMK1): 31% | %Inh (LIMK2): 0% | %Inh (LKB1): 0% | %Inh (LOK): 0% | %Inh (LRRK2): 55% | %Inh (LTK): 96.8% | %Inh (LYN): 0% | %Inh (LZK): 0% | %Inh (MAK): 4% | %Inh (MAP3K15): 0% | %Inh (MAP3K1): 12% | %Inh (MAP3K2): 0% | %Inh (MAP3K3): 0% | %Inh (MAP3K4): 7%

Cc1ccc(NC(=O)Nc2ccc(Cl)c(C(F)(F)F)c2)cc1-c1ccc(C(=O)Nc2ccncc2)cc1 [GSK1398470]
%Inh (JNK3): 0% | %Inh (KIT-autoinhibited): 45% | %Inh (KIT): 99.5% | %Inh (LATS1): 0% | %Inh (LATS2): 15% | %Inh (LCK): 57% | %Inh (LIMK1): 28% | %Inh (LIMK2): 14% | %Inh (LKB1): 6% | %Inh (LOK): 65% | %Inh (LRRK2): 0% | %Inh (LTK): 4% | %Inh (LYN): 42% | %Inh (LZK): 0% | %Inh (MAK): 15% | %Inh (MAP3K15): 0% | %Inh (MAP3K1): 3% | %Inh (MAP3K2): 0% | %Inh (MAP3K3): 0% | %Inh (MAP3K4): 14%

COc1cccc(CNC(=O)NC2CCN(c3ccnc(Nc4ccc(F)cc4)n3)C2)c1 (centres unmarked) [GSK1379723]
%Inh (JNK3): 11% | %Inh (KIT-autoinhibited): 0% | %Inh (KIT): 23% | %Inh (LATS1): 10% | %Inh (LATS2): 0% | %Inh (LCK): 11% | %Inh (LIMK1): 3% | %Inh (LIMK2): 0% | %Inh (LKB1): 0% | %Inh (LOK): 0% | %Inh (LRRK2): 25% | %Inh (LTK): 59% | %Inh (LYN): 0% | %Inh (LZK): 0% | %Inh (MAK): 23% | %Inh (MAP3K15): 0% | %Inh (MAP3K1): 7% | %Inh (MAP3K2): 0% | %Inh (MAP3K3): 0% | %Inh (MAP3K4): 13%

COc1ccc(Nc2nccc(NCCNC(=O)Nc3cc(C)ccc3C)n2)cc1 [GSK1379899]
%Inh (JNK3): 0% | %Inh (KIT-autoinhibited): 0% | %Inh (KIT): 0% | %Inh (LATS1): 0% | %Inh (LATS2): 0% | %Inh (LCK): 26% | %Inh (LIMK1): 0% | %Inh (LIMK2): 0% | %Inh (LKB1): 0% | %Inh (LOK): 0% | %Inh (LRRK2): 23% | %Inh (LTK): 0% | %Inh (LYN): 0% | %Inh (LZK): 0% | %Inh (MAK): 20% | %Inh (MAP3K15): 0% | %Inh (MAP3K1): 1% | %Inh (MAP3K2): 0% | %Inh (MAP3K3): 0% | %Inh (MAP3K4): 3%

CCn1c(-c2c(N)noc2C)nc2cnccc21 [SB-737856]
%Inh (JNK3): 9% | %Inh (KIT-autoinhibited): 0% | %Inh (KIT): 0% | %Inh (LATS1): 0% | %Inh (LATS2): 0% | %Inh (LCK): 10% | %Inh (LIMK1): 3% | %Inh (LIMK2): 100% | %Inh (LKB1): 0% | %Inh (LOK): 0% | %Inh (LRRK2): 0% | %Inh (LTK): 10% | %Inh (LYN): 0% | %Inh (LZK): 0% | %Inh (MAK): 0% | %Inh (MAP3K15): 0% | %Inh (MAP3K1): 0% | %Inh (MAP3K2): 17% | %Inh (MAP3K3): 0% | %Inh (MAP3K4): 19%

Cn1cncc1-c1cc2c(Nc3ccc(OCc4ccccc4)cc3)ncnc2cn1 [GW281179]
%Inh (JNK3): 1% | %Inh (KIT-autoinhibited): 0% | %Inh (KIT): 39% | %Inh (LATS1): 0% | %Inh (LATS2): 0% | %Inh (LCK): 24% | %Inh (LIMK1): 11% | %Inh (LIMK2): 6% | %Inh (LKB1): 0% | %Inh (LOK): 0% | %Inh (LRRK2): 10% | %Inh (LTK): 4% | %Inh (LYN): 0% | %Inh (LZK): 0% | %Inh (MAK): 19% | %Inh (MAP3K15): 0% | %Inh (MAP3K1): 0% | %Inh (MAP3K2): 0% | %Inh (MAP3K3): 0% | %Inh (MAP3K4): 15%

COC(=O)C(NC(=O)NC1CCN(c2ccnc(Nc3ccc(F)cc3)n2)C1)c1ccccc1 (centres unmarked) [GSK1379712]
%Inh (JNK3): 0% | %Inh (KIT-autoinhibited): 5% | %Inh (KIT): 29% | %Inh (LATS1): 13% | %Inh (LATS2): 5% | %Inh (LCK): 18% | %Inh (LIMK1): 17% | %Inh (LIMK2): 10% | %Inh (LKB1): 15% | %Inh (LOK): 0% | %Inh (LRRK2): 0% | %Inh (LTK): 30% | %Inh (LYN): 7% | %Inh (LZK): 18% | %Inh (MAK): 0% | %Inh (MAP3K15): 0% | %Inh (MAP3K1): 6% | %Inh (MAP3K2): 0% | %Inh (MAP3K3): 0% | %Inh (MAP3K4): 6%

CNc1cc(-c2ccc3c(N)n[nH]c3c2)nc(N)n1 [GSK2224810]
%Inh (JNK3): 0% | %Inh (KIT-autoinhibited): 0% | %Inh (KIT): 19% | %Inh (LATS1): 0% | %Inh (LATS2): 20% | %Inh (LCK): 0% | %Inh (LIMK1): 0% | %Inh (LIMK2): 9% | %Inh (LKB1): 0% | %Inh (LOK): 0% | %Inh (LRRK2): 0% | %Inh (LTK): 0% | %Inh (LYN): 0% | %Inh (LZK): 18% | %Inh (MAK): 0% | %Inh (MAP3K15): 0% | %Inh (MAP3K1): 0% | %Inh (MAP3K2): 0% | %Inh (MAP3K3): 0% | %Inh (MAP3K4): 0%
